# High-throughput results from PubChem.
# AmpC detergent: blocks E. coli AmpC beta-lactamase in detergent assay | P00811 | AmpC hydrolysis of nitrocefin, absorbance 480 nm, 0.01% Triton | Potency, µM (titrated, usually from 114 µM), for inactives: top-dose activity change, negative = inhibition, actives largely listed as inhibitors | 0.041% of 370,000 active | AID 485294;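 also: potency is read from the fitted curve at half-maximal effect; 0% = no-compound wells and -100% = no-enzyme wells; nearly all actives have a fitted effect of over 25% in size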
# Target sequence (P00811 whole entry, looked up): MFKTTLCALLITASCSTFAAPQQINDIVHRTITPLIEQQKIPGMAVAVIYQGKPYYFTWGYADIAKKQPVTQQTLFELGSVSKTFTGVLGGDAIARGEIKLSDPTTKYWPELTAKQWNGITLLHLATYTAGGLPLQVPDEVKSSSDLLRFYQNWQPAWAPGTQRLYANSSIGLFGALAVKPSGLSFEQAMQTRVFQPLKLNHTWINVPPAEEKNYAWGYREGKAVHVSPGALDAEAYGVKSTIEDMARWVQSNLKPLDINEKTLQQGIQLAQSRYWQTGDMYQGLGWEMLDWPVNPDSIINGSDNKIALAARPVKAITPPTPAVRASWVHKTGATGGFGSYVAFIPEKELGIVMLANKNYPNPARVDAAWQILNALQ
#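 AmpC (5.3 nM in the dispensed reagent) in 20 mM phosphate pH 7.0 with 0.01% (detergent screen) or 0.0001% Triton X-100 was preincubated with compounds for 15 min at room temperature. Nitrocefin was then added from an 800 uM solution, and hydrolysis was followed at 480 nm.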
# Shiga toxin inh: blocks Shiga toxin action in Vero cells | 9.2% of 290,000 active | inhibition, % at 38.7 µM | AID 2315 | Vero cells, Shiga toxin protein synthesis inhibition reporter; in the data active = inhibition mostly above about 28%, no sharp cut-off; inactive = mostly below about 43%; also: 0% is about no effect
# AMA1 RON2 block: disrupts binding of P. falciparum AMA1 to RON2; Potency, µM (titrated, usually from 58.2 µM), for inactives: at the highest dose activity change, negative = inhibition, most hits filed as inhibitors; 0.2% of 360,000 active; AID 720542; AlphaScreen AMA1-biotinylated RON2 peptide binding;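 also: potency is read from the fitted curve at half-maximal effect; 0% = vehicle wells and -100% = peptide control; nearly all actives have a fitted effect of over 45% in size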
#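 AMA1 (3D7) with his tag at 25 nM final met compounds first, then biotinylated RON2 peptide at 25 nM; detection used donor plus acceptor beads, 10 µg/mL apiece, read by AlphaScreen after 30 min at room temperature.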
# SARS PLpro yeast: SARS-CoV PLP inhibition in yeast; S. cerevisiae expressing SARS-CoV PLpro, growth rescue; Potency, µM (highest dose often 32.9 µM), without a hit: top-dose activity, positive = growth rescue, usual class: activators; 0.19% of 330,000 active; AID 485353; calls by dose curve; also: potency is read from the fitted curve at half-maximal effect; 0% is about no effect; nearly all actives have a fitted effect of over 55% in size
# AmpC inh no detg: blocks E. coli AmpC beta-lactamase in detergent-free assay; P00811; AmpC nitrocefin hydrolysis, absorbance 480 nm, 0.0001% Triton; Potency, µM (top dose mostly 57.1 µM), for inactives: at the highest dose activity change, negative = inhibition, most hits filed as inhibitors; 0.52% of 330,000 active; AID 485341;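 also: potency is read from the fitted curve at half-maximal effect; plate controls were no compound for no effect and no enzyme for full effect; nearly all actives have a fitted effect of over 20% in size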
#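 20 mM phosphate pH 7.0 + 0.01% (detergent screen) or 0.0001% Triton X-100; 5.3 nM AmpC reagent; cpd preinc 15 min RT; nitrocefin (800 uM stock) to start; A480 q20 s × 4 min; Activity was normalised to no-enzyme and no-compound control wells.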
# CHX counter: counter-screen hit for Shiga toxin inhibitors, cycloheximide; cell reporter, cycloheximide protein synthesis inhibition counterscreen; 12% of 300,000 active; max response, %; AID 2314; in the data active = max response mostly above about 13%, no sharp cut-off; inactive = mostly below about 14%; also: read at 38.3 µM for the half of the compounds with a filed dose; 0% is about no effect
# * hit, by the source's call; ? = inconclusive; . = not tested or not shown; [ ] = another dose, or the depositor's remark. Only a selection was taken, and hits are over-represented in it overall. Unless noted, calls follow the shape of the dose curve; as a rule, active = well fitted curve in the direction sought with a large enough effect; inconclusive = small, poorly fitted or top-dose-only effect, or another doubt; inactive = no such curve, though single readings can be large; an effect the other way counts as inactive or inconclusive.
SMILES,AmpC detergent,Shiga toxin inh,AMA1 RON2 block,SARS PLpro yeast,AmpC inh no detg,CHX counter
CCOC(=O)N1CCC(c2cc(=O)n3[nH]ccc3n2)CC1,?,-6.5,0.5%,-7.7%,-14.6%,-3.2
Cc1ccc(C(=O)/C=C/c2cn(CC(O)CN3CCOCC3)c3ccccc23)cc1 (centres undefined),-5.2%,29.4,4.3%[11.6 µM],-0.9%,220.3%,29.7*
CC(C)C(NC(=O)Nc1ccccc1)C(=O)Nc1cccc(S(=O)(=O)N(C)C)c1 (centres undefined),-5.0%,-2.9,-13.3%,.,-36.3%,-2.1
O=C(NCc1ccc(F)cc1)Nc1ccccc1,-3.9%,79.1*,-14.5%,0.4%,-24.2%,37.3*
N#Cc1ccc(C(=O)NC2CCCCCCC2)cc1,-6.3%,82.7*,-27.0%,-10.4%,-16.3%,22.2*
CCCN1CCC(=O)N([C@H](COc2ccccc2)CC(C)C)CC1,-12.0%,11.5,-4.9%,-4.4%,45.0%,0.9
O=C(CSc1nc2ccccc2s1)NCc1ccc2c(c1)OCO2,?,-1.4,-9.4%,-7.8%,-31.4%,21.1
COc1ccc(C(=O)N/N=C(/C)c2cccc(NC(=O)C(F)(F)F)c2)cc1,-12.4%,72.7*,9.4%,7.5%,-45.9%,36.8*
Cc1ccc(CS(=O)(=O)c2ncc(Cl)c(C(=O)Nc3ccc(OC(F)F)cc3)n2)cc1,-3.5%,26.7,-17.8%,-4.8%,-13.9%,17.4*
COc1ccc(C2=CC(c3ccc(OC)c(OC)c3)c3c(c4ccccc4oc3=O)O2)cc1OC (centres undefined),0.1%,41.4,-12.6%,-1.8%,35.2%,1.3
O=C(OCc1nc2ccccc2s1)c1ccc(Br)o1,10.8%,80.2*,22.1%,-11.1%,-25.1%,28.2*
Cc1ccc(NC(=O)c2ccc3c(c2)OCCO3)cc1C,9.8%,20.9,-5.2%,-5.6%,-23.1%,14.7
COc1ccc(NC(=O)c2cccnc2Cl)c(S(=O)(=O)N2CCOCC2)c1,1.2%,-22.0,-4.4%,4.5%,-41.1%,-1.8
O=C(Nc1ccc(SC(F)F)cc1)c1ccc(F)cc1,0.9%,145.1*,2.4%,-1.3%,-48.7%,36.9*
COC(=O)N/N=C/c1cn(CCOc2cccc(OC)c2)c2ccccc12,0.0%,37.9,0.0%,-3.8%,9.2%,8.4
O=C1CCC(C(=O)N2CCCCO2)CN1CCc1ccccc1 (centres undefined),-4.4%,81.4*,-2.6%,-1.0%,-7.9%,41.6*
COc1ccc(NC(=O)N2CCCCC2)cc1,-3.7%,28.6,-5.6%,-5.7%,-12.9%,26.3*
CCOC(=O)N1CCN(c2ncnc3c2cnn3-c2ccc(Cl)cc2)CC1,-2.2%,-19.2,.,5.7%,6.31µM*,20.1*
O=C(Cc1csc(Nc2nc(=S)[nH]c3ccccc23)n1)NCc1ccccc1Cl,?,10.1,50.6%,-2.8%,1.2%,13.4
O=C(C1=C[C@@H](C2CCCCC2)C[C@@H](OCc2ccc(CO)cc2)O1)N1CCOCC1,6.0%,-15.5,43.4%,-0.6%,155.7%,-1.6
Nn1c(SCc2c(F)cccc2F)nnc1-c1ccccn1,-3.7%,90.4*,-10.7%,0.0%,-2.3%,31.6*
COc1ccc(C(=O)C(CCCCC(CN(C)C)C(=O)c2ccc(OC)cc2)CN(C)C)cc1 (centres undefined),?,8.5,13.8%,-4.0%,38.5%,6.7
CCN(CC)CCC(C)OC(c1ccccc1)c1ccccc1 (centres undefined),-2.5%,53.5*,33.7%,-1.9%,4.8%,21.8*
O=C(c1cc(COc2ccc3c(c2)CCCC3)on1)N1CCCC1,2.6%,50.6*,.,-4.4%,47.5%,46.9*
O=C(O)c1ccc(CSc2ncn[nH]2)cc1,0.9%,1.6,0.0%,3.6%,?,-2.3
SMILES,AmpC detergent,Shiga toxin inh,AMA1 RON2 block,SARS PLpro yeast,AmpC inh no detg,CHX counter
CCOc1ccc(-c2nc(C#N)c(NC3CC3)o2)cc1,2.5%,116.8*,-5.6%,-4.2%,-3.3%,42.1*
O=c1[nH]c(SCCN2CCOCC2)nc(O)c1-c1ccccc1,-4.1%,-3.2,2.3%,0.8%,0.0%,-2.8
CCOC(=O)c1c(NCC(C)C)c2ccccc2[nH]c1=O,-0.4%,-15.9,-1.5%,-16.0%,-11.6%,-1.9
COc1ccc(/C=C/C(=O)N2CCCc3ccccc32)cc1,4.1%,74.1*,-2.1%,-36.9%,36.1%,51.7*
OCCN1c2ccccc2CCc2ccccc21,.,.,-12.6%,.,.,.
CCCCOc1ccc(-c2nnn(CC(=O)NCc3ccco3)n2)cc1,-11.2%,68.9*,-4.0%,-3.0%,-7.8%,30.8*
Cc1nc(NC(=O)c2ccco2)sc1C(=O)O,1.2%,13.2,-4.4%,-10.2%,0.4%,-6.6
COC(=O)C1=C(c2cc3ccccc3s2)C[C@@H]2CC[C@H]1N2C(=O)NCc1ccc(C(F)(F)F)cc1,.,.,-4.1%,.,.,.
CN(C)S(=O)(=O)c1cccc2c1C(=O)c1ccccc1C2=O,-17.9%,-7.0,-18.2%,9.8%,-1.3%,-2.4
O=C(CSc1ncnc2nc[nH]c12)c1ccc(Cl)cc1,-16.4%,25.5*,130.2%,4.7%,-18.7%,10.7*
CC(=O)Nc1ccc(Nc2nnc(-c3ccc(C)c(S(=O)(=O)NCC4CCCO4)c3)c3ccccc23)cc1 (centres undefined),-0.5%,-10.6,-3.8%,1.4%,127.8%,-1.9
CCc1nnc(NC(=O)CSc2nnc3c(n2)[nH]c2ccccc23)s1,0.7%,25.2,5.1%,-4.6%,-32.0%,-5.0
Cc1cccc(/C=C2\CCC(=C3SCCCS3)C2=O)c1,?,79.9*,-10.0%,0.3%,-5.3%,44.4*
Clc1ccc(C2CC(c3cccs3)n3ncnc3N2)c(Cl)c1 (centres undefined),4.6%,-8.8,-5.6%,-0.2%,-9.3%,-2.9
COc1ccc(C2CC(C)(c3ccc(OC)cc3OC)Nc3ccccc3N2)c(OC)c1 (centres undefined),-2.7%,63.3*,2.1%,-2.5%,-25.2%,30.3*
COc1ccc(NC(=O)COc2ccc(Br)cc2)c(OC)c1,-3.6%,30.2*,-2.2%,3.7%,-3.0%,13.4*
O=[n+]1c2c(n([O-])c3cc(F)c(N4CCCC4)cc31)CCCC2,-8.4%,60.6*,-7.9%,-13.8%,-14.8%,30.3*
C/C(=N\Nc1ccccc1[N+](=O)[O-])c1ccccc1O,-0.5%,90.2*,?,?,-20.4%,40.7*
O=C1c2ccccc2S(=O)(=O)N1Cc1nnc(-c2ccccc2Br)o1,5.9%,4.8,-27.0%,-17.8%,-23.3%,12.4
CCCN(C(=O)c1ccco1)c1nnc(-c2cccc(C)c2)s1,-4.0%,72.2*,-5.8%,-1.2%,-12.2%,61.1*
Nc1ccc2oc3ccc(N)cc3c(=O)c2c1,3.8%,39.1,32.6%,6.0%,-9.3%,37.8*
Cc1ccc(S(=O)(=O)Nc2ccc(Nc3nccn4c(-c5cccc(OC(F)(F)F)c5)cnc34)cc2)cc1,.,.,86.3%,.,.,.
c1ccc(-n2cnnc2SCc2nc3ccccc3s2)cc1,-13.0%,61.0*,4.1%,-0.8%,-26.0%,59.6*
Cc1cccc(C(=O)NCCc2csc(C)n2)c1,-10.5%,13.6,3.4%,-11.8%,3.55µM*,-0.1
